Screens deposited in PubChem by several laboratories.
A selection: hits, their analogues and other compounds. The true share with any hit is near 4.8%.
ssDAF-12 act – activators of S. stercoralis DAF-12 nuclear receptor; HEK293 ssDAF-12/GRIP1 lit1-tk-luc reporter, luminescence; % of 3 µM dafachronic acid response; activation, % at 6.8 µM; hit rate 1% among 370,000; AID 652126;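 active means activation above the mean over all tested compounds plus 3 SD, cut at about 0.9% in these data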
hcDAF12 agonist – activates DAF-12 receptor from parasite H. contortus; HEK293 hcDAF-12 lit1-tk-luc reporter, luminescence; 0% DMSO, 100% Δ7-dafachronic acid; activation, % at 6.8 µM; hit rate 1.4% among 370,000; AID 652067;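 active means activation above the mean of all tested compounds plus 3 SD, cut at about 5.5% in these data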
NR1D1 modulator – modulators of human Rev-erb alpha DNA binding | Rev-erbα–FITC-DNA binding, fluorescence polarization, 90 min | activity, % at 10 µM | P20393 | hit rate 0.79% among 370,000 | AID 1259318;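 active means activity above about 14%, limit read from the data; passing the limit was not always enough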
Target sequence (P20393 whole entry, looked up): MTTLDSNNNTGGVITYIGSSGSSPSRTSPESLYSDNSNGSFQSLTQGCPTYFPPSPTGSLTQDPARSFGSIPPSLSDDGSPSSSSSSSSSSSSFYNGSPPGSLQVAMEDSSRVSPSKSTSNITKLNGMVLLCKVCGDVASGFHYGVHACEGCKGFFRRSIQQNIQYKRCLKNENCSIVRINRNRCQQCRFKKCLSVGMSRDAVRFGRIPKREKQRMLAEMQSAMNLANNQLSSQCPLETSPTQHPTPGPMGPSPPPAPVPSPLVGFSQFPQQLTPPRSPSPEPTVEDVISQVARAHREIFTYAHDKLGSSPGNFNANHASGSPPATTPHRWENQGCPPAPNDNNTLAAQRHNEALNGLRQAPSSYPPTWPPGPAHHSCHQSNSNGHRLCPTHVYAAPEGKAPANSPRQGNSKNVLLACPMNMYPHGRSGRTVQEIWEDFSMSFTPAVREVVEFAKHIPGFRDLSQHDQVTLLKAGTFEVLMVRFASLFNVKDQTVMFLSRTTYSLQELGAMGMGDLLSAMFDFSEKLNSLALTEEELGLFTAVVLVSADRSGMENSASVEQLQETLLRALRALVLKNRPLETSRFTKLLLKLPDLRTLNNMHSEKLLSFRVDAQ
hgDAF12 agonist – agonists of H. glycines DAF-12 nuclear receptor; activation, % at 6.8 µM; HEK293 GAL4-hgDAF12 UAS-luciferase reporter, agonist luminescence; normalized to butyrate control; hit rate 1.8% among 370,000; AID 687014;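 active means activation above a cutoff set at the mean of all screened compounds plus 3 SD, cut at about 10% in these data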
DAX1 inh-1 – inhibitors of DAX1 repression of SF-1 activated StAR promoter | inhibition, % at 6.8 µM | hit rate 1.1% among 370,000 | AID 652010 | HEK293T StAR-luciferase reporter, SF-1/DAX-1 repression relief;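 active means inhibition above the mean over all tested compounds plus 3 SD, cut at about 3.6% in these data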;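 further: higher inhibition means more luminescence from relief of DAX-1 repression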
DAX1 inh-2 – inhibits human nuclear receptor DAX1. P51843. HEK293 Gal4-DAX1 luciferase reporter, luminescence. inhibition, % at 6.75 µM. hit rate 0.99% among 340,000;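 active means inhibition above the mean over all tested compounds plus 3 SD, cut at about 4.2% in these data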;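 further: inhibition shows as a rise in luminescence from relieved DAX1 repression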
Of the large screens only hits and unclear results are named; the others gave an inactive call.

CCSc1ncc(/C=N/Nc2ccccc2)n1C	none
Cc1ccc(C(=O)NC(Cc2c[nH]c3ccccc23)C(=O)O)o1 (stereo unspecified)	hcDAF12 agonist 6.1
c1ccc2c(c1)-c1nc3ccccc3cc1C2N1CCCCC1 (stereo unspecified)	ssDAF-12 act 1.4, DAX1 inh-1 4.2
COC(=O)[C@H](CC(C)C)N(Cc1cn(Cc2ccc(C)cc2)nn1)S(=O)(=O)c1ccc(F)cc1Br	none (no result: DAX1 inh-2)
O=C(Nc1cccc([N+](=O)[O-])c1)c1ccc2c(c1)OCCO2	none
Cc1cc2c(cc1C)/C(=N/NC(=O)c1ccccn1)CCC2	hgDAF12 agonist 10.7 (no result: DAX1 inh-2)
CC1=NN(c2ccc(C)cc2)C(=O)/C1=C\C=C\c1ccccc1	none
Cc1ccc(-n2c(SCC(=O)NN=Cc3ccc(-c4ccccc4)cc3)nnc2-c2ccccc2)cc1	none (no result: DAX1 inh-2)
CCC[C@H](/C=C/C(=O)OC(C)(C)C)Sc1ccc(OC)cc1	none (no result: DAX1 inh-2)
CCCCc1ccc(-c2nc(-c3ccncc3)no2)cc1	none
CCc1sc(C(=O)Nc2ccc3c(c2)OCCO3)cc1Br	hgDAF12 agonist 11, DAX1 inh-1 7.1
COc1cccc(NC(=O)C(=O)NCCC2CCCCN2S(=O)(=O)c2cccs2)c1 (stereo unspecified)	DAX1 inh-1 4.1
O=C(CN1C(=O)C2(OCCCO2)c2ccccc21)NCc1ccccc1Cl	none (no result: DAX1 inh-2)
O/N=C1\CC/C(=N\O)c2nn(-c3ccccc3Cl)nc21	none
CCOC(=O)c1c(C)oc2c1c(C=NCC1CCCO1)c(O)c1ccccc12 (stereo unspecified)	DAX1 inh-2 6.6
COc1ccccc1C1=NOC(CN2C(=O)c3ccccc3S2(=O)=O)C1 (stereo unspecified)	none
C=CCN1C(=O)[C@@H](CC(=O)NCc2cccs2)[C@]2(C(=O)OC)CCCCC=C12	none (no result: DAX1 inh-2)
COc1ccccc1CNC(=O)C1CCC(=O)N(CCCN2CCCC2=O)C1 (stereo unspecified)	none
Cc1ccc(/C=N/NC(=O)Nc2ccccc2)o1	hgDAF12 agonist 11
Cc1ccc(Cc2c(-c3cccc(Cl)c3)nc3c(C)cc(Br)cn23)cc1	none (no result: DAX1 inh-2)
O=C(c1ccco1)N1CCN(C2CN(C3CCCCC3)S(=O)(=O)C2)CC1 (stereo unspecified)	DAX1 inh-1 3.9 (no result: DAX1 inh-2)
COc1cccc(NC(=O)CSc2ccccn2)c1	hgDAF12 agonist 13
Cc1ccc(S(=O)(=O)c2nc(-c3ccccc3)oc2NCCCN2CCOCC2)cc1	hgDAF12 agonist 11
COc1ccc(C2=NN(C(C#N)c3ccc(OC)cc3)C(c3ccccc3)C2)cc1 (stereo unspecified)	hcDAF12 agonist 6.4, hgDAF12 agonist 13, DAX1 inh-2 5.4
COc1ccc(C(=O)/C=C/Nc2ccc(S(=O)(=O)Nc3onc(C)c3C)cc2)cc1	ssDAF-12 act 1.2, hgDAF12 agonist 11, DAX1 inh-1 3.9
Cc1ccc(CN2CC(N3CCC[C@@H]3C)CS2(=O)=O)cc1 (stereo partly specified)	none (no result: DAX1 inh-2)
CC(C)Oc1cccc(-c2cc(C(=O)NN3CCOCC3)c3ccccc3n2)c1	none
Cc1cc(-n2c(C)cc(C(=O)CN3C(=O)NC4(CCCC4)C3=O)c2C)no1	DAX1 inh-2 5.9
OCC(O)CNC(=S)NC1CCCCC1 (stereo unspecified)	DAX1 inh-2 4.9
COc1ccc(N(CC(=O)N/N=C(\C)c2ccc(C)cc2)S(=O)(=O)c2ccccc2)cc1	none
COC(=O)C1CCN(C(=O)COC(=O)c2cc(-c3cccs3)nn2-c2ccccc2)CC1	DAX1 inh-2 4.6
O=C(O)c1cccc(NC(=O)c2ccc(Cl)c(S(=O)(=O)N3CCCCCC3)c2)c1	hgDAF12 agonist 11
Nc1ncnc2c1ncn2[C@@H]1O[C@H](C(=O)N[C@@H](CCc2ccccc2)C(=O)N2CCN(CC(=O)N3CCCC3)CC2)[C@@H](O)[C@H]1O	none (no result: DAX1 inh-2)
COCCCNC(=O)C[C@H]1C[C@@]2(C(=O)OC)C(=C[C@H](C3CCCC3)O[C@@H]2C)N(Cc2ccco2)C1=O	none (no result: DAX1 inh-2)
CCC(=O)Nc1cccc(-c2cn3cccc(C)c3n2)c1	none (no result: DAX1 inh-2)
CCc1ccc(Nc2n[n+](-c3ccccc3)c(-c3ccc(N(CC)CC)cc3)s2)cc1	none
COC(=O)[C@]12C[C@H](CC(=O)NCCCN3CCCC3=O)C(=O)N(CCc3ccc(OC)c(OC)c3)C1=C[C@H](C(C)(C)C)O[C@@H]2C	none (no result: DAX1 inh-2)
